Laboratory results: PubChem BioAssay (NCI)
This is part of a sample that, as a whole, favours compounds with a hit. Of some 79,000 tested, about 15% had one in any assay. Unmarked numbers belong to inactive results. Active and inactive are the calls of the source. Cut-off read from the data, not from the text of the source: active = growth inhibition above about 70%; inactive = the rest.

What was measured:
[1] = NCI Yeast Anticancer Drug Screen. Data for the rad50 strain (AID 155);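 note: 0% = growth of vehicle-only cultures of the same strain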; conditions: S. cerevisiae rad50 strain growth inhibition, active compounds read high
Procedure, shortened: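 Yeast carrying a defined DNA repair defect were exposed to test compounds, and growth was compared with vehicle-treated controls to give percent inhibition.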

[2] = NCI Yeast Anticancer Drug Screen. Data for the mec2-1 strain (AID 157); conditions: S. cerevisiae mec2-1 strain, active compounds read high
Procedure, shortened: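 Growth inhibition is read against vehicle-treated controls after compound exposure of the mec2-1 yeast strain, which is defective in DNA damage repair or cell cycle control.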

[3] = NCI Yeast Anticancer Drug Screen. Data for the sgs1 mgt1 strain (AID 161);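 note: 0% = growth of cultures given vehicle only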; conditions: S. cerevisiae sgs1 mgt1 strain, active compounds read high
Procedure, shortened: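 Growth of a repair-deficient yeast mutant was monitored after compound treatment and expressed as inhibition relative to vehicle-treated cultures.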

[4] = NCI Yeast Anticancer Drug Screen. Data for the cln2 rad14 strain (AID 165);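 note: 0% = growth equal to vehicle treated cultures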; conditions: S. cerevisiae cln2 rad14 strain, active compounds read high
Procedure, shortened: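 Growth inhibition, relative to vehicle-treated controls, is the read-out. The test organism is a yeast strain with defined genetic alterations, cln2 rad14.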

[5] = NCI Yeast Anticancer Drug Screen. Data for the bub3 strain (AID 167); conditions: S. cerevisiae bub3 mutant strain, active compounds read high
Procedure, shortened: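 Compounds were applied to a genetically altered yeast strain carrying a cell-cycle control defect. Growth inhibition was scored against vehicle-treated controls.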

[6] = NCI Yeast Anticancer Drug Screen. Data for the mlh1 rad18 strain (AID 175); conditions: S. cerevisiae mlh1 rad18 strain growth inhibition, active compounds read high
Procedure, shortened: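 Cells of a genetically altered yeast strain, deficient in DNA damage repair, were treated with compound. Their growth was then compared with that of vehicle-treated cultures to give inhibition.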

[7] = at 5.0 µM (retest, dose inferred, filed as 0.5)
[8] = at 50.0 µM (retest, dose inferred, filed as 5.0)

| SMILES | growth inhibition [1, 7] | growth inhibition [1, 8] | growth inhibition ([1]; at 50.0 µM) | growth inhibition [2, 7] | growth inhibition [2, 8] | growth inhibition ([2]; at 50.0 µM) | growth inhibition [3, 7] | growth inhibition [3, 8] | growth inhibition ([3]; at 50.0 µM) | growth inhibition [4, 7] | growth inhibition [4, 8] | growth inhibition ([4]; at 50.0 µM) | growth inhibition [5, 7] | growth inhibition [5, 8] | growth inhibition ([5]; at 50.0 µM) | growth inhibition [6, 7] | growth inhibition [6, 8] | growth inhibition ([6]; at 50.0 µM) |
| --- | --- | --- | --- | --- | --- | --- | --- | --- | --- | --- | --- | --- | --- | --- | --- | --- | --- | --- |
| O=C(c1ccccc1)c1ccc(OCC2CO2)cc1 (configuration not stated) | 10% | 77% (active) | 64.3% | -2% | 23% | 25% | 10% | 64% | 50.4% | -5% | 58% | 20.6% | -1% | 29% | 12.1% | 7% | 74% (active) | 71.9% (active) |
| Cc1cccc(NC(=O)C(=O)C(C2OC(=O)c3ccccc32)[N+](=O)[O-])c1C (configuration not stated) | 8% | 69% | 85.4% (active) | -24% | 82% (active) | 86.8% (active) | 9% | 75% (active) | 87.7% (active) | 27% | 79% (active) | 90.4% (active) | -13% | 92% (active) | 88.3% (active) | -21% | 89% (active) | 83.3% (active) |
| C/C(=N\Oc1ncc([N+](=O)[O-])c(O/N=C(\C)c2ccccc2)n1)c1ccccc1 | 52% | -24% | 43.2% | 37% | -11% | 66.8% | 53% | -10% | 83% (active) | 28% | -20% | 45.7% | 48% | -16% | 50.6% | 54% | -11% | 94.2% (active) |
| O=C(Cc1nc2ccc([N+](=O)[O-])cc2[nH]c1=O)C(=O)Nc1cc(Cl)c(Cl)cc1Cl | -16% | -2% | 8.05% | -16% | -7% | -5.45% | -7% | -15% | -6.05% | -25% | -6% | 6.65% | -16% | 2% | 23.9% | -4% | -13% | 26.1% |
| CO[C@H]1C[C@@H]2CC[C@@H](C)[C@@](O)(O2)C(=O)C(=O)N2CCCC[C@H]2C(=O)O[C@H]([C@H](C)C[C@@H]2CC[C@@H](OC(=O)C(C)(CO)CO)[C@H](OC)C2)CC(=O)[C@H](C)/C=C(\C)[C@@H](O)[C@@H](OC)C(=O)[C@H](C)C[C@H](C)/C=C/C=C/C=C/1C | 98% (active) | 97% (active) | 82.5% (active) | 99% (active) | 98% (active) | 86.8% (active) | 98% (active) | 98% (active) | 87.3% (active) | 93% (active) | 88% (active) | 88% (active) | 97% (active) | 96% (active) | 89.5% (active) | 98% (active) | 97% (active) | 89.5% (active) |
| COc1ccc(-c2c3ccccc3[n+](-c3ccccc3)c3ccccc23)cc1 | 98% (active) | 99% (active) | 99.6% (active) | 99% (active) | 100% (active) | 99.5% (active) | 99% (active) | 100% (active) | 99.5% (active) | 96% (active) | 99% (active) | 99.2% (active) | 99% (active) | 99% (active) | 99.2% (active) | 99% (active) | 99% (active) | 99.3% (active) |
| O=C(c1ccccc1)C(C(=O)c1ccccc1)c1ccc2ccccc2n1 | 0% | 1% | 19.2% | 1% | -4% | 2.75% | -2% | -1% | 63.5% | -2% | 1% | 9.75% | 1% | -4% | 19.1% | -2% | -3% | 22.9% |
| c1cc[c]([Sn]([CH]2c3ccccc3-c3ccccc32)([CH]2c3ccccc3-c3ccccc32)[CH]2c3ccccc3-c3ccccc32)cc1 | 4% | 0% | 95.2% (active) | 5% | 2% | 98% (active) | -1% | -4% | 95.5% (active) | 3% | 6% | 95% (active) | 2% | -3% | 97.3% (active) | 4% | 11% | 96.3% (active) |
| C/C(=N\NC(=S)N1CCC(O)CC1)c1ccccn1 | 14% | 93% (active) | 99% (active) | 14% | 94% (active) | 99.5% (active) | 40% | 99% (active) | 99.2% (active) | 16% | 95% (active) | 98.2% (active) | 39% | 97% (active) | 98.8% (active) | 28% | 98% (active) | 98.8% (active) |
